# From ChEMBL document CHEMBL1157539, “Thousands of chemical starting points for antimalarial lead identification” (Nature, 2010)
# Where “and” joins values, the source holds several entries; their conditions need not be identical. Equal entries are not always repeated.
# Legend:
# Format in all cases: functional
# Plasmodium falciparum [1] = assay: GSK_TCMDC: Inhibition of Plasmodium falciparum 3D7 in whole red blood cells, using parasite LDH activity as an index of growth. Test compounds present at 2uM
# Plasmodium falciparum [2] = assay: GSK_TCMDC: Inhibition of Plasmodium falciparum Dd2 in whole red blood cells, using parasite LDH activity as an index of growth. Test compounds present at 2uM
# HepG2 = assay: GSK_TCMDC: Percent inhibition of human HepG2 cell line. Test compounds present at 10uM.
SMILES,Inhibition (Plasmodium falciparum [1]),Inhibition (Plasmodium falciparum [2]) [%],Inhibition (HepG2)
C=CCC(C)n1ncc2c3c(N)nc(N)nc3ccc21 (configuration not stated),93%,95,66%
Cc1ccc(C)c(Cn2c(N3CCC(C(=O)NCc4cccs4)CC3)nc3ccccc32)c1,89%,73,0%
CCOC(=O)c1[nH]c2cc(Cl)cc(Cl)c2c1/C=C/C(=O)Nc1ccc(-c2cnc(NC(C)=O)[nH]2)cc1,100%,65,45%
CCc1nc(N)nc(N)c1-c1ccc(Cl)cc1 [PYRIMETHAMINE],94% and 93%,0,71% and 66%
Cc1ccc(Cn2ncc(N3CCNCC3)c(Cl)c2=O)cc1NC(=O)Nc1ccc(-c2ccccc2)cc1.O=C(O)C(F)(F)F,90%,30,56%
CCCCN1CC[C@@H](CCC(O)c2cc(OCCC)nc3ccc(OC)cc23)[C@@H](CC)C1.O=C(O)C(=O)O (some centres not stated),100%,99,23%
O=C(Nc1ccc(S(=O)(=O)N2CCCC2)cc1)c1cc(-c2cccnc2)nc2ccc(Cl)cc12,97%,95,4%
Cc1nnsc1C(=O)Nc1ccc(-c2cccc(-c3nc4cc(F)ccc4[nH]3)c2)cc1,96%,27,44%
COc1ccc2nccc(NCC3(O)CCN(CC(O)c4ccc5c(c4)NC(=O)CS5)CC3)c2n1.Cl (configuration not stated),100%,3,3%
COc1ccc(C(C(=O)NC2CCN(C[C@H](O)c3ccnc4ccc(OC)cc34)CC2)N2CCN(c3ccc(Cl)c(Cl)c3)CC2)cc1 (some centres not stated),100%,79,12%
COc1ccc2nccc([C@@H](O)CN3CCC(NC(=O)C(c4ccsc4)N4CCN(c5ccccc5)CC4)CC3)c2c1 (some centres not stated),95%,17,24%
O=C1c2ccc([N+](=O)[O-])cc2C(=O)N1c1ccc2[nH]ncc2c1,87%,0,11%
CC(CCc1ccccc1)NCC(O)c1ccc2c3c(cccc13)C(=O)N2C.Cl (configuration not stated),99%,57,37%
Cc1nnsc1C(=O)Nc1ccc(-c2ccc(-c3nc4ccccc4[nH]3)s2)cc1,92%,38,49%
COc1ccc(-c2c(C(F)(F)F)nn(C)c2NC(=O)Nc2ccc(F)cc2F)cc1,100%,99,8%
Cc1cccc2nc(-c3ccc(-c4ccc(CNCCNC(=O)c5ccnn5C)cc4)cc3)[nH]c12.O=C(O)C(F)(F)F,100%,98,29%
O=C(O)C(F)(F)F.c1ccc(CNCc2cccc(-c3csc(-c4nc5ccccc5[nH]4)c3)c2)cc1,100%,54,24%
Cc1cc(N[C@@H](Cc2ccccc2)C(=O)Nc2ccccc2)nc(NCC2CCCCC2)n1.O=C(O)C(F)(F)F,98%,55,12%
c1ccc(-c2cccnn2)cc1,98%,6,0%
COCCN(C(=O)Cc1cccs1)C(C(=O)NCc1ccc(OC)cc1)c1ccc(C(C)C)cc1 (configuration not stated),96%,59,0%

SMILES,Inhibition (Plasmodium falciparum [1]),Inhibition (Plasmodium falciparum [2]) [%],Inhibition (HepG2)
N#Cc1ccc(N/C(=N\c2ccc(-c3ccccc3)cc2)NCCc2c[nH]c3ccccc23)c(O)c1,96%,75,6%
CC(C)NCc1ccc(-c2cccc(NC(=O)c3ccc(C#N)cc3)c2)cc1.O=C(O)C(F)(F)F,100%,19,8%
CCCc1cc(Cc2cnc(N)nc2N)cc(CC)c1OC.Cl,97%,1,4%
Cc1ccccc1C1CCN(C2CCC(NC(=O)c3ccc(-c4ccccc4F)o3)CC2)CC1 (configuration not stated),99%,66,42%
C[C@H]1CN(Cc2cccc(-c3cc(CNC(=O)c4cccc(CN5CCN(CCOc6ccccc6)CC5)c4)ccc3F)c2)CCN1.O=C(O)C(F)(F)F,91%,88,59%
Cc1ccc2cc(NC(=O)c3cccc(C(=O)Nc4ccc5nc(C)ccc5c4)n3)ccc2n1,92%,23,21%
Cc1ccc(Nc2nc(C)cc(Nc3cccc(NS(C)(=O)=O)c3)n2)cc1,96%,8,0%
Cc1cccc2nc(-c3ccc(-c4cccc(NC(=O)Nc5ccc(Cl)c(Cl)c5)c4)s3)[nH]c12,100%,36,46%
Cl.Clc1ccc2c(NCCCCCCCCNc3ccnc4cc(Cl)ccc34)ccnc2c1,99%,96,2%
Cc1ccc(CNC(=O)[C@H](Cc2ccccc2)Nc2ccnc(NCC3CCCCC3)n2)cc1.O=C(O)C(F)(F)F,92%,61,84%
COc1ccc2ncc(F)c(CCN3CC(O)C(CNCc4ccccc4)C3)c2n1.Cl (configuration not stated),89%,22,19%
O=C(Nc1ccc(-c2ccccc2)c(OCCN2CCNCC2)c1)c1ccc(-c2ccc(Cl)cc2)cc1,96%,31,92%
CC1CNC(c2ccc(NC(=O)c3ccc(C(=O)Nc4ccc(C5=NC(C)CN5)cc4)cc3)cc2)=N1.CS(=O)(=O)O (configuration not stated),99%,100,15%
CCN(CCCN1CCCCC1)c1cc(C)nc(Nc2ccc(C)c(Cl)c2)n1.O=C(O)C(F)(F)F,100%,100,32%
COc1cc(Nc2nccc(N3CCC(NC(=O)C(C)c4ccc(Cl)cc4)C3)n2)cc(OC)c1OC (configuration not stated),97%,90,2%
Cn1cccc1C(=O)C(=O)Nc1ccc(-c2ccc(-c3nc4cc(F)ccc4[nH]3)cc2)cc1,92%,33,44%
Cc1cc(C(=O)OCC(N)=O)c(C)n1-c1ccc(F)cc1,97%,96,0%
CCCc1cc(Cc2cnc(N)nc2N)cc(CCC)c1OCCCCCC(=O)OCC,95%,0,12%
O=C(Nc1ccc(Cn2ncc(N3CCCNCC3)c(Cl)c2=O)cc1)Nc1ccc(OCc2ccccc2)cc1.O=C(O)C(F)(F)F,90%,32,15%
COc1ccc2nc3cc(Cl)ccc3c(Nc3ccc(C(=O)O)cc3)c2c1.Cl,94%,95,0%

SMILES,Inhibition (Plasmodium falciparum [1]),Inhibition (Plasmodium falciparum [2]) [%],Inhibition (HepG2)
C=CC[C@H](C[C@H](O)[C@H](Cc1ccccc1)NC(=O)c1ccc(-n2cccn2)cc1)C(=O)NC1CCCCC1,96%,0,1%
CN1CCCC(CN2CCN(Cc3ccc(-c4cccc(-c5nc6ccccc6[nH]5)c4)cc3)CC2)C1.O=C(O)C(F)(F)F (configuration not stated),100%,100,57%
Cc1noc(-c2ccccc2)c1CN1CCCC2(CC(C(=O)NCc3cccc(F)c3F)=NO2)C1.O=C(O)C(F)(F)F (configuration not stated),85%,28,0%
CN(C)CCN(C)C(=O)c1cc(-c2ccncc2)c(-c2ccc(Cl)c(O)c2)o1.Cl,97%,34,0%
CC(C)(C)N1CCC(N(Cc2ccc(-c3ccc(C(F)(F)F)cc3)cc2)C(=O)Cn2c(CCc3cccc(F)c3F)cc(=O)c3cccnc32)CC1.O=C(O)C(O)C(O)C(=O)O,100%,63,100%
COc1ccc2ncc(F)c(CCN3CC(O)C(CNCc4ccc5c(n4)NC(=O)CS5)C3)c2c1.Cl (configuration not stated),92%,34,0%
COc1ccc(Cl)cc1N1CCN(CCCNC(=O)c2ccc(-c3nc4cc(Cl)c(Cl)cc4[nH]3)c(C)c2)CC1,100%,0,4%
Cc1cccc2nc(-c3ccc(-c4ccc(CN5CCN(CCO)CC5)cc4)cc3)[nH]c12.O=C(O)C(F)(F)F,100%,97,20%
COc1ccc2nccc([C@@H](O)CN3CCC(NC(=O)Cc4cccc5c(Br)cccc45)CC3)c2c1,99%,34,15%
CC(=O)c1ccc(NC(=O)Nc2ccc(N(C)c3ccnc(NC4CC4)n3)cc2)cc1,100%,60,59%
CC(=O)Nc1ccc(C(=O)Nc2ccc(-c3cccc(-c4nc5cccc(C)c5[nH]4)c3)cc2)cn1,99%,74,36%
NS(=O)(=O)c1cccc(Br)c1,98%,0,0%
O=C1COc2ccc(CNC3CCC(O)(CCc4ccnc5cc6c(cc45)OCCO6)CC3)nc2N1 (configuration not stated),92%,0,0%
C[C@H](Cc1ccc(C[C@@H](C)NC[C@H](O)c2cccc(Cl)c2)cc1)NC[C@H](O)COc1ccccc1.Cl,96%,60,99%
CCCCC1=CC2C(=O)C(C(=O)OC)=CN=C2C=C1OCc1ccccc1 (configuration not stated),99%,98,7%
C[C@H](Cc1ccc(OCCCCCCOc2ccc(C[C@@H](C)NC(=O)[C@H](O)c3cccc(Cl)c3)cc2)cc1)NC[C@H](O)c1cccc(Cl)c1,99%,99,39%
O=C(/C=C/c1ccc(Cl)c(Cl)c1)NCCCCCN1CCC(NC(=O)Nc2ccc(Cl)c(C(F)(F)F)c2)CC1,99%,19,76%
O=C(Cn1cnc2c(nnn2Cc2ccccc2F)c1=O)Nc1ccc2c(c1)OCCO2,86%,1,0%
CS(=O)(=O)Nc1ccc2c(C3CCN(CCC4CCN(C(=O)/C=C/c5ccc(Cl)c(Cl)c5)CC4)CC3)c[nH]c2c1,99%,63,35%
